We go through 45 compounds from PubChem BioAssay (NCATS).

Records with an inconclusive call do not appear. Entries that show only a call come without a potency. Activity calls are given as the source filed them. The call rests on the fitted dose curve; in most records, active means well fitted curve in the direction sought with a large enough effect; inconclusive means small, poorly fitted or top-dose-only effect, or another doubt; inactive means no such curve, though single readings can be large; an effect the other way counts as inactive or inconclusive.

Assay [1] relates to Zika virus NS2B-NS3 protease (linked construct). Briefly: Confirmatory screen NINDS AMC qHTS for Zika virus inhibitors (AID 1347152). Further: nearly all actives have a fitted effect of over 70% in size. Further: potency means the concentration at half of the fitted maximal effect. Put shortly: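 Concentration-response confirmation used the NINDS linked protease (NS2B hydrophilic domain joined to NS3 protease domain), 1 nM, with a 15-min compound preincubation. Substrate, Nle-KRR-AMC at 10 microM, was read by UV fluorescence before and after 15 min.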

In assay [2] the test system is Zika virus NS2B-NS3 protease (unlinked complex). Briefly: Confirmatory screen GU AMC qHTS for Zika virus inhibitors (AID 1347153). Further: nearly all actives have a fitted effect of over 70% in size. Put shortly: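 Unlinked enzyme 25 nM, Tris pH 8.0/0.01% Tween 20; cpd 15 min RT, dark; + AMC substrate 10 µM (Km 18.3 µM); 340/450 nm read at t0 and 15 min; % inhibition → 4-param fit.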
Assay [3] is described as follows: Confirmatory screen NINDS Rhodamine qHTS for Zika virus inhibitors (AID 1347161).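 Further: purified Zika NS2B-NS3 protease with linked NS2B cofactor domain and Rhodamine110 peptide substrate; series mostly up to about 110 µM; nearly all actives have a fitted effect of over 60% in size.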 The method, boiled down:
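Rhodamine110-peptide cleavage (1.5 µM substrate) by 25 nM linked NS2B-NS3 enzyme at pH 8.0 (Tris, Tween 20), after 15 min RT preincubation with compounds; 15-min fluorescence change normalized to controls and Hill-fitted.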

Assay [4] has as its system Zika virus NS2B-NS3 protease. Briefly: Primary screen GU AMC qHTS for Zika virus inhibitors (AID 1347154). Further: nearly all actives have a fitted effect of over 70% in size. Further: potency means the concentration at half of the fitted maximal effect. Put shortly: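 Unlinked Zika NS2B hydrophilic domain/NS3 protease domain noncovalent complex (25 nM final) in 10 mM Tris-HCl pH 8.0, 0.01% Tween 20, with AMC peptide substrate. Fluorescence (ex 340, em 450 nm) change over 15 min, room temperature; percent inhibition fitted to 4-parameter Hill equation.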

In assay [5] the test system is Zika virus NS2B-NS3 protease (unlinked). The experiment in a line: Optimization of GU AMC qHTS for Zika virus inhibitors: Unlinked NS2B-NS3 protease assay (AID 1347151). Further: series mostly up to about 52 µM; nearly all actives have a fitted effect of over 80% in size. The method, boiled down: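 In this qHTS, compounds acted on 25 nM unlinked Zika NS2B–NS3 in pH 8.0 Tris/Tween buffer. Cleavage of an AMC peptide ran 15 min at room temperature, to about 20% conversion.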

Assay [6] has as its system Zika virus NS2B-NS3 protease (linked construct). Briefly: Primary screen NINDS Rhodamine qHTS for Zika virus inhibitors (AID 1347160). Further: nearly all actives have a fitted effect of over 55% in size. Put shortly: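 Percent inhibition, normalized to uninhibited and enzyme-free controls, is fitted to a 4-parameter Hill equation. Fluorescence change comes from a 15-min cleavage of 1.5 microM bis-peptide Rhodamine110 substrate by 25 nM linked NS2B-NS3 at room temperature.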

Assay [7] deals with Zika virus NS2B-NS3 protease (unlinked complex). Briefly: Primary screen GU Rhodamine qHTS for Zika virus inhibitors: Unlinked NS2B-NS3 protease assay (AID 1347159). Further: nearly all actives have a fitted effect of over 60% in size. The method, boiled down:
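Compounds, tested up to 114 microM, were incubated for 15 minutes with 25 nM unlinked NS2B-NS3 protease at pH 8.0. Cleavage of 1.5 microM Rhodamine110 substrate was then followed by fluorescence for 15 minutes.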

Take `CC(C)Oc1cccnc1N(C)C1CCN(Cc2ccccc2)CC1`: the Potency entry in assay [1] and in assay [3] was “inactive” each time. The compound was called inactive in assay [2].

With `NC1=NC(=O)N2CC12` (centres undefined), in assay [4], the Potency entry is “inactive”.

As for `C[C@](O)(COc1ccc(C#N)cc1)C(=O)Nc1ccc(C#N)c(C(F)(F)F)c1`, in assay [4], the Potency entry was “inactive”.

As for `NCCc1c[nH]c2ccccc12`, the Potency entry in assay [5], in assay [4] and in assay [6] was “inactive” in each case.

`CC[C@@H](C(N)=O)N1CCCC1=O`: the Potency result in assay [5] and in assay [4] was “inactive” each time.

In the case of `COC(=O)c1cncn1C(C)c1ccccc1` (centres undefined), the Potency result in assay [4] was “inactive”.

As for `O=C(O)Cc1cnc[nH]1`, the Potency result in assay [5] and in assay [4] was “inactive” each time.

Turning to `Nc1ccc(Cl)cc1N`, the Potency result in assay [4] is “inactive”.

On to `NC(CP(=O)(O)O)C(=O)O` (centres undefined), for which the Potency result in assay [5] and in assay [4] was “inactive” throughout.

On to `COC[C@H]1OC(=O)c2coc3c2[C@@]1(C)C1=C(C3=O)[C@@H]2CC[C@H](O)[C@@]2(C)C[C@@H]1OC(C)=O`, for which the Potency entry in assay [4] was “inactive”.

In the case of `NC(CCP(=O)(O)O)C(=O)O` (centres undefined), the Potency entry in assay [5] and in assay [4] was “inactive” in each case.

In the case of `c1ccc(CCCN2CCN(CCOC(c3ccccc3)c3ccccc3)CC2)cc1`, the Potency entry in assay [5] and in assay [4] was “inactive” throughout.

In the case of `C=C1C[C@H]2[C@H]3CCC(=O)[C@@]3(C)CC[C@@H]2[C@@]2(C)C=CC(=O)C=C12`, the Potency entry in assay [4] was “inactive”.

As for `CC(=O)N(C)c1cccc(-c2ccnc3c(C(=O)c4cccs4)cnn23)c1`, the Potency in assay [1] is 24.1 µM (active); in assay [4], 21.5 µM (active). In addition, the Potency entry in assay [7], in assay [6] and in assay [3] was “inactive” in each case.

With `COC(=O)[C@@H](N)CCCN=C(N)N[N+](=O)[O-]`, the Potency result in assay [5] and in assay [4] was “inactive” each time.

As to `CCCN(CCC)[C@@H]1CCc2ccc(O)cc2C1`, the Potency result in assay [5] and in assay [4] was “inactive” each time.

In the case of `O=C(N[C@H]1CN2CCC1CC2)c1ccc(Cl)cc1`, the Potency result in assay [5], in assay [4], in assay [7] and in assay [6] was “inactive” throughout.

`CC(=O)NCCc1c[nH]c2ccccc12`: the Potency entry in assay [5], in assay [4], in assay [7] and in assay [6] was “inactive” in each case.

Turning to `c1ccc2c(CN3CCNCC3)cccc2c1`, the Potency entry in assay [4] was “inactive”.

`S=C(NC1CCCCC1)N1CCC(c2cnc[nH]2)CC1`: the Potency entry in assay [5], in assay [4], in assay [7] and in assay [6] was “inactive” each time.

For the compound `Clc1cnc(Oc2ccc(Oc3ncc(Cl)cc3Cl)cc2)c(Cl)c1`, the Potency entry in assay [5] and in assay [4] was “inactive” throughout.

As for `CC(Cc1ccc(O)cc1)NCC(O)c1cc(O)cc(O)c1` (centres undefined), the Potency entry in assay [5] and in assay [4] was “inactive” throughout.

As for `CCCN1CCO[C@@H]2c3cc(O)ccc3OC[C@@H]21`, the Potency result in assay [4] is “inactive”.

As for `NCCc1c[nH]c2ccc(O)cc12`, the Potency entry in assay [5], in assay [4] and in assay [6] was “inactive” in each case.

As to `CCCN1CCO[C@@H]2c3cc(O)ccc3OC[C@H]21`, the Potency entry in assay [5] and in assay [4] was “inactive” in each case.

Consider `C[C@H]([C@H](O)CCC(C)(C)O)[C@H]1CC[C@@]2(O)C3=CC(=O)[C@@H]4C[C@@H](O)[C@@H](O)C[C@]4(C)[C@@H]3CC[C@]12C`, for which the Potency entry in assay [4] was “inactive”.

`O=C(O)C(Cl)Cl`: the Potency result in assay [4] is “inactive”.

Regarding `COc1cc2cc(c1Cl)N(C)C(=O)C[C@H](OC(=O)C(C)C)[C@]1(C)O[C@H]1[C@H](C)[C@@H]1C[C@@](O)(NC(=O)O1)[C@H](OC)C=CC=C(C)C2`, the Potency entry in assay [4] was “inactive”.

On to `CC(=O)[O][Hg][c]1ccccc1`, for which the Potency entry in assay [4] was “inactive”.

For the compound `OCCCBr`, in assay [4], the Potency entry is “inactive”.

Turning to `CCCN(CCC)C1CCc2ccc(O)cc2C1` (centres undefined), the Potency entry in assay [5] and in assay [4] was “inactive” throughout.

For the compound `C#CCOC(=O)C1=CCCN(C)C1`, the Potency result in assay [5] and in assay [4] was “inactive” each time.

`c1cc2c(cc1[C@H]1OC[C@H]3[C@H]1CO[C@H]3c1ccc3c(c1)OCO3)OCO2`: in assay [4], the Potency entry was “inactive”.

Consider `CC1=C(C(=O)O)N2C(=O)[C@@H](N)[C@H]2SC1`, for which the Potency result in assay [4] is “inactive”.

In the case of `CC(O)=C(C#N)C(=O)Nc1cc(Br)ccc1Br`, in assay [4], the Potency result is “inactive”.

As to `CCN1CCN(C(=O)Cc2ccc(Nc3ncc(F)c(Nc4ccc(C(=O)Nc5ccccc5Cl)cc4)n3)cc2)CC1`, the Potency entry in assay [4] and in assay [6] was “inactive” each time.

As for `O=C(Oc1ccc([N+](=O)[O-])cc1)N1CCC(C(O)(c2ccc3c(c2)OCO3)c2ccc3c(c2)OCO3)CC1`, the Potency result in assay [4] and in assay [6] was “inactive” each time.

Consider `CC1(N2CCC(n3c([C@@H]4CCCNC4)nc4ccccc43)CC2)CCCCCCC1`, for which the Potency entry in assay [4], in assay [7] and in assay [6] was “inactive” in each case.

On to `CCOP(=O)(OCC)C(C)NC(=O)N(CCCl)N=O` (centres undefined), for which, in assay [4], the Potency entry was “inactive”.

In the case of `Cc1c(C(=O)Nc2cccc(C(F)(F)F)c2)cc(-c2ccccc2)n1CCCN1CCOCC1`, the Potency result in assay [4], in assay [7] and in assay [6] was “inactive” each time.

`CC(C)N(CCNC(=O)CN1CCCC1=O)C(C)C`: the Potency result in assay [4], in assay [7] and in assay [6] was “inactive” each time.

As to `Cc1ccccc1-n1c(Cn2cnc3c(N)ncnc32)nc2cccc(C)c2c1=O`, the Potency result in assay [4], in assay [7] and in assay [6] was “inactive” each time.

Turning to `CC(C)[C@]12O[C@H]1[C@@H]1O[C@]13[C@]1(O[C@H]1C[C@H]1C4=C(CC[C@@]13C)C(=O)OC4)[C@@H]2O`, the Potency entry in assay [4] and in assay [6] was “inactive” throughout.

In the case of `CC(N[C@H]1C[C@H]1c1ccccc1)c1ccc2c(c1)OCCO2` (some centres undefined), the Potency result in assay [4] and in assay [7] was “inactive” each time.

As to `COC1=C[C@@H]2[C@@H]3Cc4ccc(OC)c(O)c4[C@]2(CCN3C)CC1=O`, the Potency entry in assay [4] and in assay [6] was “inactive” throughout.
